# Assay results reported in PubChem BioAssay AID1053126 (Broad Institute, 2014).
# Measured potencies and affinities stand elsewhere. Values without a mark were called inactive.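 How the source made its calls: active means cell killing with a fitted half-effect concentration at or below twice the top valid dose; inconclusive means flat curve with 30 to 70 percent drop, or poor fit; inactive means the rest.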
# Assay: HEK293T cell cytotoxicity, dose response, cytotoxicity control, ATP luminescence, cherry-pick, set 6 (AID 1053126);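 further: 0% = neutral control wells and -100% = mitoxantrone 10 µM positive control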
# Settings: HEK293T viability, CellTiter-Glo ATP luminescence, 72 h; series mostly up to 26 µM; activity change, negative = cytotoxicity: at the top concentration
row,SMILES,"activity change, negative = cytotoxicity [%]"
1,COCCNC(=O)c1cc2c(=O)n3cccc(C)c3nc2n(Cc2ccncc2)c1=N,-15.1
2,COc1ccc(NC(=O)C2CCC(CNS(=O)(=O)c3cccs3)CC2)cc1 (configuration not stated),-11.5
3,COc1ccc(C2C3=C(CC(C)(C)CC3=O)N(C)C3=C2C(=O)CC(C)(C)C3)cc1,-3.74
4,CCN1C=C(C(=O)OC)C(c2cccc(OC)c2OC)C(C(=O)OC)=C1,-2.69
5,COc1ccccc1C(=O)c1cc2ccc(O)cc2oc1=O,-13.3
6,O=C(Nc1ccc2c(c1)OCCO2)c1ccc(NC(=O)C2CCCO2)cc1 (configuration not stated),-0.148
7,CC(C)C(=O)Nc1sc2c(c1C(N)=O)CCN(Cc1ccccc1)C2,6.18
8,Cc1cccn2c(=O)c3cc(C(=O)NCCN4CCOCC4)c(=N)n(CCc4ccccc4)c3nc12,-20.7
9,O=C1CCc2cc(S(=O)(=O)NC(Cc3ccccc3)C(=O)NCCC3=CCCCC3)ccc2N1 (configuration not stated),8.41
10,CC1(C)CC(=O)C2=C(C1)OC(N)=C(C#N)[C@@H]2c1ccccc1[N+](=O)[O-],-7.08
11,CC(C)CCn1c(CN2CC(C)OC(C)C2)nc2c1c(=O)n(C)c(=O)n2C (configuration not stated),2.88
12,CCOC1=NN(c2ncc(C(F)(F)F)cc2Cl)C(=O)C1,15.9
13,CC1CC(C)CN(CCCNC(=O)CCC(=O)N2CC(C)Oc3ccccc32)C1 (configuration not stated),9.39
14,CCOC(=O)c1cc2c(=O)n3ccccc3nc2n(CCCOC)c1=NC(=O)c1ccncc1,-4.62
15,CCOC(=O)c1cc2c(=O)n3cccc(C)c3nc2n(CC(C)C)c1=NC(=O)c1ccco1,-0.128
16,CCOC(=O)C1CCCN(CCCc2ccccc2)C1 (configuration not stated),-3.56
17,CSc1ccc(Cl)c(C(=O)N2CCOc3ccccc32)c1,-3.33
18,CC(C)CCN1C(=O)c2cccc3c(N)ccc(c23)C1=O,-10.8
19,CCN(CC)c1ccc2c(C)c(Cl)c(=O)oc2c1,15.3

row,SMILES,"activity change, negative = cytotoxicity [%]"
1,COCCCn1c(=N)c(C(=O)NC2CCCCC2)cc2c(=O)n3ccccc3nc21,22.6
2,CNNC(=S)NC1CC2CC1C1C=CCC21 (configuration not stated),19.1
3,O=C(NS(=O)(=O)c1ccc(Cl)s1)c1ccccc1,-4.68
4,CCOc1ccc(NC(=O)CN(C)C(=O)CCCNC(=O)c2ccc(Cl)cc2)cc1OCC,-10.1
5,COc1cc(C(=O)NCCCNc2nc3c(C)cc(C)cc3cc2C#N)cc(OC)c1OC,7.6
6,N#Cc1c2ccc(OCC(N)=O)cc2n2ccccc12,-5.42
7,COc1ccc(Br)c(Cn2c(C)c(C(=O)NCc3ccc4c(c3)OCCO4)sc2=O)c1,-13.7
8,Cc1cccn2c(=O)c(/C=C(\C#N)C(N)=O)c(Oc3ccccc3)nc12,-7.72
9,CCN(CC)c1ccc2cc(C#N)c(=O)oc2c1,-1.21
10,O=C(NCc1ccc(F)cc1)C1CCCN1C(=O)Nc1cccc(F)c1 (configuration not stated),1.02
11,COc1ccccc1NS(=O)(=O)c1cc(NC(=O)CCNC(C)=O)ccc1C,4.56
12,O=C(NCc1nnnn1-c1ccc(Cl)cc1)C1CC(=O)N(c2ccc(F)cc2)C1 (configuration not stated),19.6
13,CCN(CC)CCN1C2=C(C(=O)CC(C)(C)C2)C(c2cccc(F)c2)C2=C1CC(C)(C)CC2=O,-0.832
14,O=C(O)c1[nH]c2ccccc2c1C(c1cc(Br)ccc1O)c1c(C(=O)O)[nH]c2ccccc12,25.2
15,Cc1ccc(NC(=O)Nc2ccnc(-c3cccnc3)n2)cc1,-11.9
16,C=CCc1c(O)c(CC)cc2c(C)cc(=O)oc12,-17.5
17,CC(=O)Oc1ccc2cc(-c3nc4ccccc4n3C)c(=O)oc2c1,-5.92
18,CC(C)c1ccc(/C=C2\Oc3c(ccc(O)c3CN3CCN(C)CC3)C2=O)cc1,-6.47
